In PubChem BioAssay (NCI):
“And” between values parts separate entries of the source, which are not always exact repeats. Equal entries are not always repeated. This is part of a sample that, as a whole, favours compounds with a hit. Of some 83,000 tested, about 20% had one in any assay.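 The test compound was applied at a single concentration to cells in 96-well plates for 48 hours, and percent growth was recorded.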 The source made the active and inactive calls. Rule for the calls: active = growth percent below 10; inactive = the rest.

Columns and labels:
Experiment in all cases: NCI-60 one-dose screen, 48 h (100 = growth as untreated, 0 = no growth, -100 = all killed)
Conditions in all cases: 10 µM unless noted
SK-MEL-2 melanoma = test system: SK-MEL-2 melanoma
EKVX NSCLC = test system: EKVX NSCLC
SN12C renal = test system: SN12C renal
UO-31 renal = test system: UO-31 renal
TK-10 renal = test system: TK-10 renal
ACHN renal = test system: ACHN renal
CAKI-1 renal = test system: CAKI-1 renal
A498 renal = test system: A498 renal
MOLT-4 leukemia = test system: MOLT-4 leukemia
SR leukemia = test system: SR leukemia
RPMI-8226 leukemia = test system: RPMI-8226 leukemia
OVCAR-8 ovarian = test system: OVCAR-8 ovarian
OVCAR-5 ovarian = test system: OVCAR-5 ovarian
OVCAR-4 ovarian = test system: OVCAR-4 ovarian
SK-OV-3 ovarian = test system: SK-OV-3 ovarian
IGROV1 ovarian = test system: IGROV1 ovarian
OVCAR-3 ovarian = test system: OVCAR-3 ovarian
HS 578T breast = test system: HS 578T breast
NCI/ADR-RES ovarian = test system: NCI/ADR-RES ovarian
CCRF-CEM leukemia = test system: CCRF-CEM leukemia

Row | Structure (SMILES) | growth (SK-MEL-2 melanoma) | growth (EKVX NSCLC) | growth (SN12C renal) | growth (UO-31 renal) | growth (TK-10 renal) | growth (ACHN renal) | growth (CAKI-1 renal) | growth (A498 renal) | growth (MOLT-4 leukemia) | growth (SR leukemia) | growth (RPMI-8226 leukemia) | growth (OVCAR-8 ovarian) | growth (OVCAR-5 ovarian) | growth (OVCAR-4 ovarian) | growth (SK-OV-3 ovarian) | growth (IGROV1 ovarian) | growth (OVCAR-3 ovarian) | growth (HS 578T breast) | growth (NCI/ADR-RES ovarian) | growth (CCRF-CEM leukemia)
1 | Cc1ncsc1CCO | 96.1% (inactive) and 107% (inactive) | 112% (inactive) and 99.6% (inactive) | 109% (inactive) and 96.6% (inactive) | 95.7% (inactive) and 89.7% (inactive) | 103% (inactive) and 89.4% (inactive) | 107% (inactive) | 101% (inactive) | 81.3% (inactive) and 97.6% (inactive) | 105% (inactive) and 116% (inactive) | 104% (inactive) and 111% (inactive) | 106% (inactive) and 122% (inactive) | 104% (inactive) and 97% (inactive) | 103% (inactive) | 120% (inactive) and 116% (inactive) | 101% (inactive) and 110% (inactive) | 124% (inactive) and 107% (inactive) | 124% (inactive) and 93.9% (inactive) | 110% (inactive) and 101% (inactive) | 108% (inactive) and 102% (inactive) | 
2 | COc1ccc(CCN(C)CCCC(C#N)(c2ccc(OC)c(OC)c2)C(C)C)cc1OC (configuration not stated) | 93.5% (inactive) and 109% (inactive) | 92.1% (inactive) and 90.3% (inactive) and 98.6% (inactive) | 92.7% (inactive) and 107% (inactive) and 109% (inactive) | 63.4% (inactive) and 86.6% (inactive) and 81.2% (inactive) | 97.1% (inactive) and 127% (inactive) and 95.8% (inactive) | 93.2% (inactive) and 95.8% (inactive) | 73% (inactive) and 79.3% (inactive) and 94.5% (inactive) | 56.5% (inactive) and 96.5% (inactive) and 75.5% (inactive) | 72.9% (inactive) and 83.8% (inactive) and 95.8% (inactive) | 80.8% (inactive) and 94.1% (inactive) and 90.1% (inactive) | 83.9% (inactive) and 83.6% (inactive) and 94.5% (inactive) | 97.5% (inactive) and 93.2% (inactive) | 93.1% (inactive) and 81% (inactive) and 92.6% (inactive) | 85.1% (inactive) and 104% (inactive) | 101% (inactive) and 98.3% (inactive) and 97.9% (inactive) | 98.7% (inactive) and 94.4% (inactive) | 103% (inactive) and 101% (inactive) and 96% (inactive) | 99.8% (inactive) and 88.1% (inactive) and 93.6% (inactive) | 86.6% (inactive) and 92% (inactive) and 86.1% (inactive) | 
3 | OCc1ccccn1 | 106% (inactive) | 110% (inactive) | 97.4% (inactive) | 97.9% (inactive) | 100% (inactive) | 107% (inactive) | 101% (inactive) | 81.8% (inactive) | 99.1% (inactive) | 96.9% (inactive) |  | 108% (inactive) | 105% (inactive) | 113% (inactive) |  | 116% (inactive) | 112% (inactive) | 106% (inactive) | 109% (inactive) | 
4 | CCOC(=O)Nc1nc2ccccc2[nH]1 | 110% (inactive) and 51% (inactive) | 95.6% (inactive) and 68.4% (inactive) | 95.1% (inactive) and 34.9% (inactive) | 94.5% (inactive) and 51.5% (inactive) | 111% (inactive) and 64.6% (inactive) | 103% (inactive) and 52.6% (inactive) | 93.6% (inactive) and 40.7% (inactive) | 117% (inactive) and 42.3% (inactive) | 120% (inactive) and 16.7% (inactive) | 98.9% (inactive) | 97.3% (inactive) and -1.09% (active) | 97.7% (inactive) and 50.6% (inactive) | 109% (inactive) and 58.4% (inactive) | 111% (inactive) and 83% (inactive) | 103% (inactive) and 31.1% (inactive) | 114% (inactive) and 39.3% (inactive) | 122% (inactive) and 1.16% (active) | 11.2% (inactive) | 104% (inactive) and 3.49% (active) | 
5 | NCCSC(C[N+](=O)[O-])c1ccccc1Cl (configuration not stated) | 34.9% (inactive) | 100% (inactive) | 104% (inactive) | 63.3% (inactive) | 51.8% (inactive) | 107% (inactive) | 99.8% (inactive) | 36% (inactive) | -32.1% (active) |  | -22.6% (active) | 61% (inactive) | 99.5% (inactive) | 102% (inactive) | 112% (inactive) |  | -75.7% (active) | -1.76% (active) | 106% (inactive) | 0.339% (active)
6 | CC1(C)[C@@H](OC(=O)CCC(=O)O)CC[C@]2(C)[C@H]3C(=O)C=C4[C@@H]5C[C@@](C)(C(=O)O)CC[C@]5(C)CC[C@@]4(C)[C@]3(C)CC[C@@H]12 | 107% (inactive) and -59.9% (active) | 107% (inactive) and -33.4% (active) | 102% (inactive) and -19.1% (active) | 102% (inactive) and -96.1% (active) | 104% (inactive) and -36.8% (active) | 103% (inactive) and -79.6% (active) | 100% (inactive) and -30.4% (active) | 112% (inactive) and -65.7% (active) | 88.3% (inactive) and -35% (active) | 94.3% (inactive) and -13% (active) | 104% (inactive) and -42.2% (active) | 106% (inactive) and -14.1% (active) | 104% (inactive) and -74.9% (active) | 87.9% (inactive) and -0.335% (active) | 102% (inactive) and -64.1% (active) | 105% (inactive) and -35.8% (active) | 99.7% (inactive) and -94% (active) | 112% (inactive) and -12.9% (active) | 107% (inactive) and -0.161% (active) | 
7 | Nc1cc2c(cc1N)-c1ccccc1C2 | 86.3% (inactive) and 111% (inactive) | 67.1% (inactive) and 68% (inactive) | 75.7% (inactive) and 101% (inactive) | 58.8% (inactive) and 73.1% (inactive) | 108% (inactive) | 82.6% (inactive) and 88.3% (inactive) | 56.8% (inactive) and 79.8% (inactive) | 88.2% (inactive) and 103% (inactive) | 57.3% (inactive) and 79.8% (inactive) | 71.1% (inactive) and 90.7% (inactive) | 41.3% (inactive) and 61% (inactive) | 88.9% (inactive) and 89.5% (inactive) | 122% (inactive) and 109% (inactive) | 99.5% (inactive) and 107% (inactive) | 96.9% (inactive) and 95.1% (inactive) | 58.3% (inactive) and 79.2% (inactive) | 98.6% (inactive) and 97.7% (inactive) | 104% (inactive) | 89.4% (inactive) and 90.2% (inactive) | 
8 | O=C(O)c1cc(C(=O)O)cc([N+](=O)[O-])c1 | 102% (inactive) | 106% (inactive) | 107% (inactive) | 91.3% (inactive) | 102% (inactive) | 105% (inactive) | 96.2% (inactive) | 103% (inactive) | 98.4% (inactive) | 86.4% (inactive) | 108% (inactive) | 106% (inactive) | 105% (inactive) | 108% (inactive) |  | 108% (inactive) | 111% (inactive) | 112% (inactive) | 106% (inactive) | 
9 | Oc1ccccc1/C=N\NC(=S)N/N=C/c1ccccc1O | 82.3% (inactive) and 24.6% (inactive) | 61% (inactive) and 71.2% (inactive) | 58.8% (inactive) and 51.3% (inactive) | 12.4% (inactive) and 15.5% (inactive) | 51.4% (inactive) and 24.3% (inactive) | 15% (inactive) and 10.8% (inactive) | -15.7% (active) and 12.3% (inactive) | 58.5% (inactive) | 21.6% (inactive) and 16% (inactive) | 20% (inactive) and 21.9% (inactive) | 29.3% (inactive) and 40.7% (inactive) | 35.6% (inactive) and 23.4% (inactive) | 59.2% (inactive) and 59.6% (inactive) | 25.7% (inactive) | 46.5% (inactive) and 58.9% (inactive) | 20.9% (inactive) and 34.5% (inactive) | 14.1% (inactive) and 23% (inactive) | 98.4% (inactive) and 73.4% (inactive) | 13.5% (inactive) and 19.6% (inactive) | 
